Data: PubChem BioAssay AID1851 (National Center for Advancing Translational Sciences (NCATS), 2009)
Several values for one entry are separate records, joined by “and”; a condition that tells them apart may be missing. Equal values may be shown once. Hit rate of the full screen: of about 16,000 compounds, about 2,600 (16%) were called active. Roughly 20% stayed inconclusive and do not appear here. The list is a sample of the results. Values without a mark were called inactive. Calls come from the whole dose curve; as a rule, active = well fitted curve in the direction sought with a large enough effect; inconclusive = small, poorly fitted or top-dose-only effect, or effect the other way; inactive = no such curve, though single readings can be large or run the other way.

The molecules below were run against Cytochrome P450 2D6 (Homo sapiens) (UniProt P10635) (assay: Cytochrome panel assay with activity outcomes). Conditions: recombinant CYP, pro-luciferin dealkylation, luminescence, p450-cyp2d6; series mostly up to 57.1 µM.
Chain of Cytochrome P450 2D6 (Homo sapiens) (P10635 whole entry, looked up): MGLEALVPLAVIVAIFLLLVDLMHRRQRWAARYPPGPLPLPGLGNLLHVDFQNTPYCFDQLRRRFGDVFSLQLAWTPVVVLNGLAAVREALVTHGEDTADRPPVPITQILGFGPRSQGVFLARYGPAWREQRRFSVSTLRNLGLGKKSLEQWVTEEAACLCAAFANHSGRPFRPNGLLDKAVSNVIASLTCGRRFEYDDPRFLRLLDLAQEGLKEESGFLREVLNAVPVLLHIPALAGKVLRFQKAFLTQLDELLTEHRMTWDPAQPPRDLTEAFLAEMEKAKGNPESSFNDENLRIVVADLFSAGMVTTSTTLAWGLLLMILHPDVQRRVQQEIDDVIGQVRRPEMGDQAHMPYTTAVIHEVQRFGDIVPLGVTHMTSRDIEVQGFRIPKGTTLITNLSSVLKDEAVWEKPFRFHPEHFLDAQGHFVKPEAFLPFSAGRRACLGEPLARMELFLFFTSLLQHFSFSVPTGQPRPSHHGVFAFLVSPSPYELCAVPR
% is set by controls: 0 for no effect and ±100 for the full control effect.

SMILES	AC50	activity, negative = inhibition
O=C(Nc1cccc(F)c1)/C(=C\c1ccco1)NC(=O)c1cccs1	inactive	
CCCCC1(C)OC(=O)C(=Cc2ccc(N(CC)CC)cc2)C(=O)O1 (stereo not given)	inactive	
Nc1ncnc2c1ncn2[C@H]1O[C@@H](C(=O)O)[C@@H](O)[C@H]1O		2.66% [at 11.4 µM]
COCCNC(=O)COc1ccc(Oc2ccccc2)cc1	inactive	
COc1cc(CC(=O)OC2CCOC2=O)cc(OC)c1OC (stereo not given)	inactive	
O=C1c2ccccc2C2=Nc3ccccc3SC(c3ccccc3F)C12 (stereo not given)	inactive	
Cc1cc2nc(SCCOC(=O)Nc3ccc(Cl)cc3)nc(C)c2cc1C	8.91 µM (active)	
CCOc1ccc(-c2c(=O)n(OCc3ccccn3)c3ccccc3[n+]2[O-])cc1	inactive	
O=S(=O)(c1cccc(-c2nnc(-c3ccc(Br)cc3)o2)c1)N1CCCCCC1	inactive	
CC(C)NC[C@H](O)c1cc(O)cc(O)c1	inactive	
O=C(COc1ccccc1Cl)NC(=S)Nc1cccc(NC(=O)c2ccccc2Cl)c1	inactive	
CCn1ccc(C(=O)NC2C(=O)N3C(C(=O)O)=C(C)CSC23)n1 (stereo not given)	inactive	
CCCCNc1cc(=O)oc2ccccc12	inactive	
CC(=O)NCCNc1nc(-c2ccccc2C)nc2ccccc12	5.01 µM (active)	
CCCC(=O)Nc1nnc(SCC(=O)NCc2cccs2)s1	inactive	
COCCn1c(=O)c(-c2cccc(C#N)c2)nc2cnc(Oc3ccccc3)nc21	inactive	
FC(F)(F)c1ccccc1-c1nccc(N2CCNCC2)n1	inactive	
Cc1ccc(S(=O)(=O)N/N=C/c2cccn2-c2ccc(Cl)cc2)cc1	inactive	
CN(C)CCCc1c2ccccc2nc2ccc(Cl)cc12	1.58 µM (active)	
COc1ccccc1NC(=O)N1CCC(c2nnc(SCC(N)=O)n2C)CC1	inactive	
Cc1cccn2c(=O)c(/C=N/O)c(N3CCCC3)nc12	inactive	
FC(F)(F)c1ccccc1-c1nc(Nc2ccncc2)c2ccccc2n1	25.1 µM (active)	

SMILES	AC50	activity, negative = inhibition
O=C(O)c1cc(=O)[nH]c(SCc2ccccc2)n1		4.29% [at 11.4 µM]
N[C@H](C(=O)O)c1cc(O)cc(O)c1	inactive	
CCOc1ccc(C(C)=O)cc1N1C(=O)C2C(C1=O)C1C=CC2C12CC2 (stereo not given)	inactive	
Cc1cccc(C(=O)NCN2CCN(c3ccccc3C#N)CC2)c1	inactive	
COc1cc(/C=C(\C#N)C(=O)c2ccc(O)c(O)c2)cc(I)c1O	inactive	
Fc1ccc(-c2cn3cc(C(F)(F)F)cc(Cl)c3n2)cc1	inactive	
CC1=C(C(N)=O)C(c2ccccn2)n2nc(SCc3ccccc3Cl)nc2N1 (stereo not given)	inactive	
N[C@@](CC(=O)O)(Cc1ccccc1)C(=O)O		7.77% [at 11.4 µM]
CCCOC(=O)c1ccc(NC(=O)c2cn(CC)c3nc(C)ccc3c2=O)cc1	inactive	
O=C1CCCC=C1[C@@H](O)COCc1ccccc1		-20.2% [at 11.4 µM]
CCNc1ncc2nc(-c3ccc(OC)cc3)c(=O)n(-c3ccc(OC)cc3)c2n1	inactive	
Cc1ccc(S(=O)(=O)NC(=O)CSc2nc3ccccc3s2)cc1	inactive	
CN1CCN(CCCNC(=O)c2ccc(CSCc3cccc(Cl)c3)o2)CC1	10 µM (active)	
O=C(NNc1nc2ccccc2s1)C1CC1	inactive	
CC(NC(=O)C1(C)CC1(Br)Br)C(C)(C)C (stereo not given)	inactive	
CC1CCN(c2ccc(S(=O)(=O)Nc3cc(C(=O)O)cc(C(=O)O)c3)cc2[N+](=O)[O-])CC1	inactive	
Cc1ccc(NC(=O)CCc2c(C)nc3ncnn3c2C)nc1	inactive	
O=c1ccc(-c2ccccc2)n[nH]1		2.58% [at 11.4 µM]
CCCS(=O)(=O)N1CCCC(C(=O)NCCN2CCC(Cc3ccccc3)CC2)C1 (stereo not given)	0.501 µM (active)	
CC(C)CCNC1=NCCCCC1	12.6 µM (active)	
CC(C)NC[C@H](O)c1ccc(NS(C)(=O)=O)cc1	inactive	
O=C(c1ccco1)N1CCC2(CCCN(Cc3ccncc3)C2)CC1	3.16 µM (active)	

SMILES	AC50	activity, negative = inhibition
CCOC(=O)c1ccc(N2C(=O)CC(Nc3ccc(CCO)cc3)C2=O)cc1 (stereo not given)	inactive	
O=C(O)c1ccc2c3c1cccc3c(=O)n1c3ccccc3nc21	15.8 µM (active)	
CC(C)CO/N=C1/C[C@@H](O)[C@@H](O)[C@@H]2[C@@H]3C(=O)N([C@@H](C)c4ccccc4)C(=O)[C@H]3CC[C@H]12		-7.99% [at 11.4 µM]
NNCCc1ccccc1	6.31 µM (active) and 2.51 µM (active)	
O=C(NCCc1ccc(Cl)cc1)Nc1cccc(Cl)c1	0.891 µM (active)	
CCc1cc2c(nc1CC)CCN(CC/C(C)=N/OCC[C@@H]1C=C[C@H](OC(C)=O)[C@H](COC(C)=O)O1)C2		-5.93% [at 11.4 µM]
C#CCSc1nnc(-c2cc3c(C(F)(F)F)nn(C)c3s2)n1C	inactive	
Cc1nc2ccccc2n1CC(=O)N/N=C\c1ccccn1	inactive	
O=c1c(-c2nc3ccccc3s2)cccn1Cc1ccccc1	inactive	
COCCn1c(=O)c(-c2cc(F)cc(F)c2)nc2cncnc21	inactive	
N#Cc1ccccc1-c1ccc2ncnc(N3CCNCC3)c2c1	inactive	
Cc1ccc(C(=O)C(OC(=O)CN2C(=O)c3ccccc3C2=O)c2ccccc2)cc1 (stereo not given)	inactive	
CCNc1ncc2nc(-c3ccc(Cl)cc3)c(=O)n(Cc3ccc(F)cc3)c2n1	inactive	
O=C(O)CC1(CC(=O)O)Nc2ccccc2SC1=O		8.66% [at 11.4 µM]
C=CCSc1nc2ccccc2c(=O)n1Cc1ccco1		-11.2% [at 11.4 µM]
COc1ccccc1N1CCN(CCCCNC(=O)c2ccc3ccccc3c2)CC1	3.16 µM (active) and 3.98 µM (active)	
O=C(NCCc1c[nH]c2ccccc12)[C@H]1C[C@@H]1[C@H](NP(=O)(c1ccccc1)c1ccccc1)c1ccccc1	inactive	
CCOC(=O)C1(S(=O)(=O)c2ccc(Cl)cc2)CCN(Cc2ccc(Cl)cc2)CC1	3.55 µM (active)	
COCCNc1ncnc2ccc(-c3ccccc3CN(C)C)cc12	15.8 µM (active)	
c1ccc(CCc2nc(-c3ccccc3)no2)cc1	inactive	
CCN1C(=O)[C@H]2[C@H]3[C@H](O)[C@H](O)C/C(=N/NC(=O)OCc4ccccc4)[C@H]3CC[C@@H]2C1=O		1.32% [at 11.4 µM]
